In the library only some 12% were active in any assay of this set; here they are far more common.
G9a block = G9a (human) methyltransferase inhibition. Q96KQ7. G9a H3K9 monomethylation, AlphaScreen, 2 h. Potency, µM (series often up to 102 µM), without a hit: at the top dose activity, negative = inhibition, actives largely listed as inhibitors. actives 8.8% (n = 350,000). AID 504332; further: on the % scale 0 is the no-effect control and ±100 the full control effect; nearly all actives have a fitted effect of over 75% in size
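AlphaScreen read-out: biotin-H3K9 peptide (500 nM) methylation by 20 nM enzyme with 20 uM SAM, 2 h at room temperature after 15 min compound preincubation; anti-monomethyl H3K9 antibody plus donor/acceptor beads, 10 min dark.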
BAZ2B inh = inhibitors of human BAZ2B bromodomain; Potency, µM (highest dose often 114 µM), without a hit: top-dose activity change, negative = inhibition, hits mostly inhibitors; AID 504333; Q9UIF8; actives 4.4% (n = 360,000); AlphaScreen BAZ2B-H3K14Ac peptide displacement; further: on the % scale 0 is the no-effect control and ±100 the full control effect; nearly all actives have a fitted effect of over 60% in size
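In this displacement format the biotinylated H3(5-23) peptide acetylated at Lys14 serves as ligand at 50 nM, with BAZ2B at 50 nM in PBS pH 7.4 containing 0.01% Tween-20. Donor and acceptor beads are 10 ug/mL final.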
Sfp PPTase inh = Sfp phosphopantetheinyl transferase inhibition. Biochemical Sfp PPTase activity, qHTS. actives 3.5% (n = 310,000). Potency, µM, for the others: largest response in the series, negative = inhibition, hits mostly inhibitors;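 further: the enzyme is Sfp with the accession as filed and its product quenches rhodamine fluorescence; 0% = enzyme reaction without inhibitor and -100% = no enzyme wells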
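Fluorescence-quenching assay with 15 nM Sfp, 5 uM rhodamine-CoA and 12.5 uM BHQ-2-labelled ybbR peptide in pH 7.6 Hepes/MgCl2 buffer. Enzyme was pre-incubated with compound for 15 min at room temperature. Rate was taken from the 30-min fluorescence change (525/598 nm).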
JMJD2A Tudor = JMJD2A Tudor domain (human) inhibition. AlphaScreen JMJD2A-Tudor / H3K4me3 peptide binding. Potency, µM (top dose mostly 114 µM), inactives show at the highest dose activity change, negative = inhibition, hits mostly inhibitors. actives 4.4% (n = 390,000); further: on the % scale 0 is the no-effect control and ±100 the full control effect; nearly all actives have a fitted effect of over 50% in size
HP1b chromo inh = blocks HP1-beta chromodomain binding to methylated histone tails | P83916 | Potency, µM (series often up to 114 µM), for inactives: at the top dose activity change, negative = inhibition, most hits filed as inhibitors | AlphaScreen HP1-beta / biotin-H3K9me3 peptide binding | actives 0.56% (n = 390,000); further: nearly all actives have a fitted effect of over 70% in size
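Compound inhibition of the preformed complex between 50 nM HP1-beta and 50 nM biotinylated H3K9me3 peptide was read by AlphaScreen. Buffer was PBS pH 7.4 with 0.01% Tween-20. Incubations ran 30 min at room temperature, with 10 ug/mL donor/acceptor beads.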
Active calls of the source: *; u = inconclusive; x = not tested or not shown; [ ] = remark or other dose. The call rests on the fitted dose curve; in most records, active means well fitted curve in the direction sought with a large enough effect; inconclusive means small, poorly fitted or top-dose-only effect, or another doubt; inactive means no such curve, though single readings can be large; an effect the other way counts as inactive or inconclusive. Potency means the concentration at half of the fitted maximal effect.

SMILES	G9a block	BAZ2B inh	Sfp PPTase inh	JMJD2A Tudor	HP1b chromo inh
CCN(CC)c1ccc(/C=N/NS(=O)(=O)c2ccc(C)c([N+](=O)[O-])c2)cc1	40µM*	u	-5%	35µM*	u
CCOC(=O)C1=C(C)NC(=O)C1CC(=O)Nc1ccccc1 (stereo unspecified)	3.5µM*	-10%	79µM*	x	x
CCCN1CCC(=NNc2ccc(C(=O)O)cc2)CC1	7.9µM*	u	u	-24%	23%
CCOC(=O)C1CCN(c2c(C(=O)c3ccc(C)cc3)cnc3ccc(F)cc23)CC1	-24%[59 µM]	-24%	x	-33%	9%
COc1ccc2ccc3c(c2c1)N=CC1(O3)N(C)c2ccccc2C1(C)C (stereo unspecified)	5.6µM*	-10%	-4%	45µM*	u
CCCC1=[N+](CC(C)=O)CCn2c(C)ccc21	32µM*	-28%	5%	-35%	44%
CCN(CC)c1ccc(NC(=O)COc2ccccc2C#N)cc1S(=O)(=O)Nc1ccccc1OC	2.5µM*	-34%	u	u	u
FC(F)(F)c1ccc(Cl)c(-n2c(Cc3cccs3)n[nH]c2=S)c1	x	u	79µM*	u	16%
C[C@](N)(Cc1ccc(O)cc1)C(=O)O	0%[59 µM]	x	-10%	x	x
COc1cc(NC(=S)N2CCN(C)CC2)c(OC)cc1Cl	40µM*	-19%	28µM*	1%	12%
COc1cc(NC(=O)c2ccnc(N)c2)cc(C(=O)Nc2cccc(C(F)(F)F)c2)c1	-11%[12.7 µM]	50µM*	2%	u	-8%
O=C(Nc1c(-c2ccccc2)nc2ccccn12)c1ccccc1F	10%	-14%	4%	-2%	28%
O=C(NNC(=O)C1C2C=CC(C2)C1C(=O)O)c1ccccc1 (stereo unspecified)	15%[59 µM]	0%	u	-8%	7%
O=C(O)C1CC(C(=O)O)SS1 (stereo unspecified)	x	x	x	32µM*	-6%
CC(=O)c1ccc(NC(=O)c2noc3c2CCCCC3)cc1	56µM*	16%	-10%	-14%	23%
O=C(O)c1ccc(Cl)c(S(=O)(=O)NC(Cc2c[nH]c3ccccc23)C(=O)O)c1 (stereo unspecified)	u	-15%	5%	-34%	6%
NC(=O)C1CCN(C(=O)COc2ccc3c4c(c(=O)oc3c2)CCCC4)CC1	-37%	u	15%	-32%	6%
CCC(C(=O)Nc1ccccc1)c1ccccc1 (stereo unspecified)	0%[59 µM]	14%	9%	5%	22%
O=c1ccc2cc3c4c(c2o1)CCCN4CCC3	u	15%	-5%	-8%	73%
CCc1ccc(NC(=O)C(C)Sc2nc(-c3ccco3)c(C#N)c(=O)[nH]2)cc1 (stereo unspecified)	50µM*	u	-11%	u	-13%
c1ccc(C2=Nn3c(nnc3-c3ccco3)SC2)cc1	32µM*	-27%	50µM*	-24%	-15%
COc1ccc(S(=O)(=O)Nc2cc(Sc3ncn[nH]3)c(O)c3ccccc23)cc1	1.6µM*	45µM*	3.5µM*	5.6µM*	u
COc1ccc(-c2cc(C(=O)OCC(=O)N(C)C3CCS(=O)(=O)C3)c3ccccc3n2)cc1OC (stereo unspecified)	21%[59 µM]	6%	25%	6%	49%
CCOC(=O)C(=NC(C)C)NNc1cc(Cl)ccc1Cl	8.9µM*	u	-23%	u	14%
Cc1ccc(C(=O)CSC2=C(C#N)C(c3ccco3)C3=C(CCCC3=O)N2)cc1 (stereo unspecified)	-6%[59 µM]	u	-23%	-31%	20%
SMILES	G9a block	BAZ2B inh	Sfp PPTase inh	JMJD2A Tudor	HP1b chromo inh
CCN1CCN(C(=O)c2ccc3c(c2)N(Cc2ccc(F)cc2)C(=O)c2ccccc2S3(=O)=O)CC1	-28%[59 µM]	-14%	x	-22%	15%
COCCCNC(=O)C1CCN(c2nc3ccc(C)cc3[nH]2)CC1	2%[59 µM]	-1%	x	-2%	25%[57 µM]
OCc1cccc(Cl)c1Cl	x	x	-8%	x	x
CN1CCN(c2ncc3nc(-c4ccc(F)cc4)c(=O)n(Cc4cccs4)c3n2)CC1	11%[0.501 µM]	x	-21%	x	x
COc1ccc(NC(=O)CN2CCc3ccccc3C2)cc1S(=O)(=O)N1CCOCC1	25%[59 µM]	-5%	8%	-18%	7%
CC(=O)Nc1cccc(NC(=O)CSc2ncc(-c3ccc(Cl)cc3)n2Cc2ccco2)c1	13µM*	13µM*	u	u	u
Cc1nc2nc(SCC(=O)NCCCN3CCCCCC3)nn2c(C)c1Cc1ccccc1Cl	79µM*	-29%	-15%	u	17%
Cc1cccc(OCC(=O)Nc2ccc(S(=O)(=O)N3CCCC3)cc2)c1	32µM*	-9%	u	-10%	38%
COc1cccc(C(=O)NCCS(=O)(=O)N(C)C2CCCCC2)c1	22µM*	-6%	x	-9%	19%
Cc1onc(-c2ccccc2)c1C(=O)NC1CCC(C)CC1 (stereo unspecified)	-8%[59 µM]	-5%	x	-13%	29%
CCOc1sc2nc(C)n(CC(=O)Nc3cccc(C)c3)c(=O)c2c1C	-32%[59 µM]	-1%	x	-4%	25%
CCOC(=O)c1c(N)n(-c2ccc(Cl)c(Cl)c2)c2nc3ccccc3nc12	8%[59 µM]	0%	x	-2%	31%
CC(C)(C)OC(=O)NCc1nnc(-c2nc3ccccc3[nH]2)o1	x	x	x	-32%	x
CCC(C(=O)N1CCN(S(=O)(=O)c2ccc(F)cc2)CC1)c1ccccc1 (stereo unspecified)	9%[12.7 µM]	8%	x	-7%	28%
Cc1cc(C2=NNC(=NC3CC3)SC2)c(C)n1-c1ccccc1	28µM*	u	-28%	u	-14%
COc1ccc(N2C(=NC(=O)c3ccc(Br)cc3)SC3CS(=O)(=O)CC32)cc1 (stereo unspecified)	-2%[12.7 µM]	10%	x	-1%	31%
Cc1cccn2c(=O)c(C(=O)N3CCN(c4ccccc4F)CC3)cnc12	0%[59 µM]	-36%	x	-4%	27%
Cc1ccccc1C(=O)NC(=S)NCC(=O)c1ccccc1	-5%	8%	-3%	0%	5%
O=C(O)C1CCN(C(=O)COc2ccc3c4c(c(=O)oc3c2)CCC4)CC1	50µM*	u	16%	4%	36%
Cc1oc2ccccc2c1CC(=O)NCCCN(C)C	50µM*	u	8%	-21%	59%
CCOc1cccc(C2/C(=C(/O)c3ccc4c(c3)CC(C)O4)C(=O)C(=O)N2CCN2CCOCC2)c1 (stereo unspecified)	u	-10%[57.1 µM]	-4%	-12%	24%
COc1cc(C)ccc1OCCCCNCc1ccccc1	x	u	-12%	18µM*	-34%
CC[C@H](C)[C@@H]1NC(=O)[C@H]([C@@H](C)CC)NC(=O)[C@@H](CC(C)C)NC(=O)[C@H](Cc2ccccc2)NC(=O)[C@H](Cc2ccccc2)NC(=O)[C@@H]2CCCN2C(=O)[C@@H]2CCCN2C(=O)[C@H](C(C)C)NC(=O)[C@H](CC(C)C)NC1=O	x	x	x	-30%	24%
CCOC(=O)c1cc2c(=O)n3ccccc3nc2n(Cc2ccco2)c1=NC(=O)c1ccc(OC)cc1OC	-34%	u	45µM*	u	8%

Assay outcomes as filed in PubChem.
